The campaign covered roughly 200,000 compounds. About 700 (0.35%) were called active. This is one part of a sample in which actives are shown more often than they occur.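 How the source made its calls: active means inhibition above a set limit, the mean inhibition across all tested compounds plus 3 SD (cut at about 34% in these data); inactive means the rest.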
test: STAT1 signaling inhibitors, primary screen, cell-based, HTS, luciferase reporter (AID 920); settings: NIH 3T3 STAT1-luciferase reporter, IFN-gamma, luminescence; at 5.5 µM; active compounds read high;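 further: 0% = IFN-gamma with DMSO and 100% = IFN-gamma with 300 µM nifuroxazide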

Row | SMILES | inhibition
1 | CN(C)/C=C(\C=[N+](C)C)c1[nH]ncc1[N+](=O)[O-] | -9.13% (inactive)
2 | COc1cccc(-c2nc3ccc(N4CCN(C)CC4)cc3[nH]2)c1 | 63.1% (active)
3 | Cc1nc2ccc(N3CCN(C)CC3)cc2nc1C | -26.2% (inactive)
4 | COc1ccc(CCn2c(O)c(C=NCCCn3ccnc3)c(=O)[nH]c2=O)cc1OC | -4.43% (inactive)
5 | CN1CCN(c2cc(N3CCNCC3)ccc2[N+](=O)[O-])CC1 | 12.4% (inactive)
